PubChem BioAssay (NCI)
Where “and” joins values, the source holds several entries; their conditions need not be identical. Equal values may be shown once. This is part of a sample that, as a whole, favours compounds with a hit. Of some 83,000 tested, about 20% had one in any assay.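 Results are percent growth after 48 hours of single-concentration exposure. 100 means growth as in untreated cells, lower positive values show inhibition; negative values down to -100 show cell death.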 A number with no mark means an inactive call. Calls of active or inactive are those of the source. Rule for the calls: active = growth percent below 10; inactive = the rest.

Test system: U251 CNS
Experiment: NCI-60 one-dose screen, 48 h (100 = growth as untreated, 0 = no growth, -100 = all killed)
Conditions: 10 µM unless noted

Row | SMILES | growth
1 | Nc1cccc(-n2c(COc3ccc(I)cc3)nc3ccccc32)c1 | 84.8% and 101%
2 | COC(=O)c1cc(C(=O)C(Br)Br)n2c1ccc1c3ccccc3ccc12 | 44.3%
3 | O=C(NN1C(=O)/C(=C/C=C/c2ccc([N+](=O)[O-])o2)SC1=S)c1ccc([N+](=O)[O-])cc1 | -89.4% (active)
4 | Cc1ccc2nc(NC(=O)Nc3cccc(Cl)c3)sc2c1 | 111%
5 | O=C1/C(=C/c2cccc3c2OCO3)Cc2c(F)cc(Br)cc21 | 105%
6 | CC(C)(C)C(=O)C1CC(C#N)=C2C=Cc3c(ccc4ccccc34)N21 (stereo not given) | 75.2%
7 | Cc1ccc(C(=O)Nc2cc(-c3ccncc3)cc(C(F)(F)F)c2)cc1C#Cc1cnc2cccnn12 | 66.5%
8 | CCOc1ccc(-c2cc(-c3cc(C(C)C)c(O)cc3C)nn2-c2ccc(S(N)(=O)=O)cc2)cc1 | 27.8%
9 | N#Cc1ccc(C(=O)CSc2nc3c(c(Nc4ccc(S(N)(=O)=O)cc4)n2)CCC3)cc1 | -85.2% (active)
10 | COc1ccc2c(c1)C(Sc1ccc(Cl)cc1)c1c(nc(N)c(C#N)c1N)O2 (stereo not given) | 51.9%
11 | Fc1ccccc1CNc1nc(SCCN2CCOCC2)nc2c1cnn2CC(Cl)c1ccc(Br)cc1 (stereo not given) | 37.8%
12 | COc1ccc(-c2nnc3c(/C=C/c4ccc(Br)cc4)nc4ccccc4n23)cc1 | 68.4%
13 | Cc1nn(-c2ccccc2)c2ncn(CC(=O)N/N=C/c3ccccc3O)c(=O)c12 | 40.2%
14 | CCOC(=O)c1ccc(NC(=S)NC(=O)c2cccc(NC(=O)c3ccc(C)cc3)c2)cc1 | 2.07% (active)
15 | COc1cc(/C=C/C(=O)c2cnn(-c3cc(=O)[nH]c4ccc(Cl)cc34)c2C)cc(OC)c1OC | -65.7% (active)
16 | Cc1[nH]nc2ccc3nc(-c4cnn(CCO)c4)c4c(c3c12)CCCC4 | 57.2%
17 | CCC1(OC(=O)c2ccccc2SSCCOC(=O)CCCCC2SCC3NC(=O)NC32)C(=O)OCc2c1cc1n(c2=O)Cc2cc3ccccc3nc2-1 (stereo not given) | 36.2%
18 | CN(C)c1nc(NCCNS(=O)(=O)c2ccc(C(=O)/C=C/c3ccc(Cl)cc3)cc2)nc(N2CCOCC2)n1 | -92% (active)
19 | C[C@@H]1CN(c2ccc3ncc(C#Cc4cncc(C(=O)Nc5ccc(CN6CCN(C)CC6)c(C(F)(F)F)c5)c4)n3n2)C[C@@H](C)O1 | -68.8% (active)
20 | O=C1Nc2ccccc2/C1=C\c1ccc(OCC(=O)c2ccc(Br)cc2)cc1 | 71.5%
21 | COc1ccc(NC(=O)NN2C(=O)c3ccccc3N(C)C2c2ccc(OC)cc2)cc1 (stereo not given) | 105%
22 | COc1ccc2c(c1)N=c1c-2cc2c(O)[nH]c(=S)n2c1=O | 30.9%
23 | CCC(=O)c1c2c(c3ccc4c5ccccc5ccc4n13)C(=O)c1ccccc1C2=O | 90.4%
24 | CC1=C(C(=O)Nc2ccccc2)C(c2cccc(Cl)c2Cl)n2c(nc3ccccc32)N1 (stereo not given) | 57.2%
25 | COc1cc(/C=N/NC(=O)c2ccc(OCc3nc4ccc(C)cc4[nH]3)cc2)cc(OC)c1OC | 29%
26 | Cc1ccc(C2CC(c3ccc(NC(=S)Nc4ccccc4)cc3)=NN2c2ccc(S(N)(=O)=O)cc2)cc1 (stereo not given) | 5.8% (active)
27 | Nc1cc2ccccc2c(=O)n1NC(=O)c1ccc(Br)cc1 | 96.1%
28 | COc1cc(C2CC(c3ccc(S(=O)(=O)NCCNc4nc(N(C)C)nc(N5CCOCC5)n4)cc3)=Nc3c(N)nc(N)nc3N2)cc(OC)c1OC (stereo not given) | 97.5%
29 | Cn1cc(-c2cc(N)n3nc(-c4c[nH]c5ccccc45)cc3n2)c2ccccc21 | -93.1% (active)
30 | COc1ccc2[nH]c(=O)c(CSc3ccccc3Nc3nccc(-c4ccc(C(F)(F)F)cc4)n3)cc2c1 | 22.5%
